# Measurements from PubChem BioAssay.
# Values joined by “and” are separate entries in the source; they are usually repeats but may differ in a detail not shown here. Equal entries are not always repeated. Inconclusive results are not listed. Some structures have more than one record in an assay (separate samples or runs), and their calls can disagree. Active and inactive are the calls of the source. Cut-off read from the data, not from the text of the source, unless noted: active = parasite load remaining mostly below about 12% (no sharp cut-off); inactive = mostly above about 10%.
# Target: ATP-dependent translocase ABCB1 (Homo sapiens) (UniProt P08183)
# Sequence (P08183 whole entry, looked up): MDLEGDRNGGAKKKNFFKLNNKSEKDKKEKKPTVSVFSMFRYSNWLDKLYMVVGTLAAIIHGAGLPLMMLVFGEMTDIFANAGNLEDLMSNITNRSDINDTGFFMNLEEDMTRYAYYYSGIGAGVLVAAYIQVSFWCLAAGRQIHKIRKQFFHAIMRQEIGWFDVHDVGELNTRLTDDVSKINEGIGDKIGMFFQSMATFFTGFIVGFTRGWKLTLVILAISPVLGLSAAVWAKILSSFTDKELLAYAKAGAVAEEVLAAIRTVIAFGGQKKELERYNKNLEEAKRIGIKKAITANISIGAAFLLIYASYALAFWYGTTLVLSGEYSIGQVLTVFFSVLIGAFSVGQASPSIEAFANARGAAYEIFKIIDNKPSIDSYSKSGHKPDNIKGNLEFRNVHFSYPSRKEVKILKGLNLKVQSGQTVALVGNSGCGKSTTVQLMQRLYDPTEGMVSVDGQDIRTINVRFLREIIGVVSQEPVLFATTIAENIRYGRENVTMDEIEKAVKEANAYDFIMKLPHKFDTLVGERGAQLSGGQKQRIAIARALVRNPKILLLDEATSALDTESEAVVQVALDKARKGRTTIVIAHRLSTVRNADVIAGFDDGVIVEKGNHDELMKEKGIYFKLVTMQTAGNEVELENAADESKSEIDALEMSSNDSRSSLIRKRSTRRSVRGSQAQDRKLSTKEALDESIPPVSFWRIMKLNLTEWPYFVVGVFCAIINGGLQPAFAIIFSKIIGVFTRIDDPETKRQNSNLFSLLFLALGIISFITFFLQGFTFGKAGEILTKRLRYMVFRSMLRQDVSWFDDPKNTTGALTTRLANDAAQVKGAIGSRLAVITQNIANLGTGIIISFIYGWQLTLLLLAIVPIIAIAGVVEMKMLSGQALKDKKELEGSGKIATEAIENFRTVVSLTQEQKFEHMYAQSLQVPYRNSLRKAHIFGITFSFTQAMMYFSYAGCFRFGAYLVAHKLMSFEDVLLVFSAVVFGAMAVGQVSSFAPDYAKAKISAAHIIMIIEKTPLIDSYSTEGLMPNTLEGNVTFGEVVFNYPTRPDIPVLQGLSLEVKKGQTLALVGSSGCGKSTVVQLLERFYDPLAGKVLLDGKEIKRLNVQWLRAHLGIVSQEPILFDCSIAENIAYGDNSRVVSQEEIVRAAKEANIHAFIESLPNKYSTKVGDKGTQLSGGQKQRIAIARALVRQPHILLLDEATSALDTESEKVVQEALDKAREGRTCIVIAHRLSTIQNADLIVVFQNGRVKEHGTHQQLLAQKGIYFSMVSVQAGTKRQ
# Experiment: P-glycoprotein substrate transport blockade – cell-based (AID 377; in the data active = fluorescence slope change above about 50%)
# Details: MDR1-expressing cells, fluorescent substrate accumulation slope; stronger effect = higher value; concentration not given here
row,SMILES,fluorescence slope change
1,C[C@]12CC[C@H]3[C@@H](CC[C@]4(O)C[C@@H](O)CC[C@]34C=O)[C@@]1(O)CC[C@@H]2C1=CC(=O)OC1,11.2% (inactive)
2,CN1C[C@H](CO)C=C2c3cccc4[nH]cc(c34)C[C@H]21,116% (active)
3,O=C1OCCN1N=Cc1ccc([N+](=O)[O-])o1,82.1% (active)
4,C[C@]12CCC3[C@@H](CC[C@@H]4C[C@H](O)CC[C@]34C)[C@@H]1CCC2=O (stereo not given in full),52.7% (active)
5,C(#CCN1CCCC1)CN1CCCC1,19.7% (inactive)
6,C[N+]1([O-])[C@@H]2CC(OC(=O)[C@H](CO)c3ccccc3)C[C@H]1[C@@H]1O[C@@H]12 (stereo not given in full),76.2% (active)
7,C[C@]12CC[C@H](O)C[C@H]1CC[C@@H]1[C@@H]2CC[C@]2(C)[C@@H](C3=CC(=O)OC3)CC[C@]12O,80.1% (active)

# Tested on: not listed separately
# Experiment: compounds altering viability of human ES cells (AID 493140; call rule not given here;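 note: cells exposed to compounds for four days before counting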)
# Details: human embryonic stem cell survival screen; stronger effect = higher value
row,SMILES,survival
1,CCC1(C)CC(=O)NC(=O)C1,3.92 (inactive)
2,C[C@]12CC[C@@H](O)C[C@@H]1CC[C@@H]1[C@@H]2CC[C@]2(C)C(=O)CC[C@@H]12,13.1 (inactive)
3,C[C@]12CC[C@H]3[C@@H](CC[C@]4(O)C[C@@H](O)CC[C@]34C=O)[C@@]1(O)CC[C@@H]2C1=CC(=O)OC1,1.42 (inactive)
4,C[C@]12CCC(=O)C=C1CC[C@@H]1[C@@H]2C(=O)C[C@]2(C)C(=O)CC[C@@H]12,4.17 (inactive)
5,CN1C[C@H](CO)C=C2c3cccc4[nH]cc(c34)C[C@H]21,7.67 (inactive)
6,O=C1OCCN1N=Cc1ccc([N+](=O)[O-])o1,4.33 (inactive)
7,C[C@]12CCC3[C@@H](CC[C@@H]4C[C@H](O)CC[C@]34C)[C@@H]1CCC2=O (stereo not given in full),4.25 (inactive)
8,Clc1ccc(C(Cn2ccnc2)OCc2csc3c(Cl)cccc23)c(Cl)c1 (stereo not given),10.7 (inactive)
9,C[C@]12CC[C@H](O)C[C@H]1CC[C@@H]1[C@@H]2C[C@@H](O)[C@]2(C)[C@@H](C3=CC(=O)OC3)CC[C@]12O,8.33 (inactive)
10,CCC(=O)OC(Cc1ccccc1)(c1ccccc1)C(C)CN(C)C (stereo not given),8.25 (inactive)
11,C(#CCN1CCCC1)CN1CCCC1,6.42 (inactive)
12,C[N+]1([O-])[C@@H]2CC(OC(=O)[C@H](CO)c3ccccc3)C[C@H]1[C@@H]1O[C@@H]12 (stereo not given in full),10.4 (inactive)
13,CN[C@@H]1[C@@H](O)[C@@H](O[C@@H]2[C@@H](O)[C@H](O[C@H]3O[C@H]([C@@H](C)NC)CC[C@H]3N)[C@@H](N)C[C@H]2N)OC[C@]1(C)O (tested in a mixture with another compound),18.8 (inactive)
14,C[C@]12CC[C@H](O)C[C@H]1CC[C@@H]1[C@@H]2CC[C@]2(C)[C@@H](C3=CC(=O)OC3)CC[C@]12O,11.7 (inactive)
15,CCCCCC[C@H]1C(=O)O[C@H](C)C(NC(=O)c2cccc(NC=O)c2O)C(=O)O[C@@H](C)[C@@H]1OC(=O)CC(C)C (stereo not given in full),38.8 (inactive)
16,CC(=O)OCC(=O)[C@H]1CC[C@H]2[C@@H]3CC[C@H]4C[C@H](O)CC[C@]4(C)[C@H]3C(=O)C[C@]12C,32.2 (inactive)

# Tested on: not listed separately
# Experiment: P. berghei load reduction in hepatocytes – cell-based, HepG2, luciferase luminescence, HepG2 viability, primary screen (AID 624349);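 note: 100% = mean of DMSO negative control wells on the same plate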
# Details: P. berghei liver stage in HepG2, luciferase luminescence, concentration not given here; parasite load remaining: stronger effect = lower value; viability: measured here: HepG2 viability without parasites
SMILES,viability,parasite load remaining
CCC1(C)CC(=O)NC(=O)C1,101%,94.7% (inactive)
C[C@]12CC[C@@H](O)C[C@@H]1CC[C@@H]1[C@@H]2CC[C@]2(C)C(=O)CC[C@@H]12,90.3% and 79.5%,90.4% (inactive) and 71.8% (inactive)
Oc1ccc2c3c1O[C@H]1c4oc5ccccc5c4C[C@@]4(O)[C@@H](C2)N(CC2CC2)CC[C@]314,94%,33.1% (inactive)
C[C@]12CC[C@H]3[C@@H](CC[C@]4(O)C[C@@H](O)CC[C@]34C=O)[C@@]1(O)CC[C@@H]2C1=CC(=O)OC1,54%,0.385% (inactive)
C[C@]12CCC(=O)C=C1CC[C@@H]1[C@@H]2C(=O)C[C@]2(C)C(=O)CC[C@@H]12,96.5%,81.1% (inactive)
CN1C[C@H](CO)C=C2c3cccc4[nH]cc(c34)C[C@H]21,100% and 77.2%,67.2% (inactive) and 71.4% (inactive)
C[N+]1(C)C2CC[C@H]1CC(OC(=O)C(CO)c1ccccc1)C2 (stereo not given in full),105%,93.5% (inactive)
O=C1OCCN1N=Cc1ccc([N+](=O)[O-])o1,103%,34.2% (inactive)
CN1[C@@H]2CC[C@H]1CC(OC(=O)C1C=Nc3ccccc31)C2 (stereo not given in full),98.7%,130% (inactive)
C[C@]12CCC3[C@@H](CC[C@@H]4C[C@H](O)CC[C@]34C)[C@@H]1CCC2=O (stereo not given in full),95.7%,68.6% (inactive)
CCC1=C[C@@H]2CN3CCc4c([nH]c5ccccc45)[C@@](C(=O)OC)(C2)[C@@H]13,47.4%,9.8% (inactive)
CCOC(=O)c1cncn1[C@@H](C)c1ccccc1,128%,94.8% (inactive)
Clc1ccc(C(Cn2ccnc2)OCc2csc3c(Cl)cccc23)c(Cl)c1 (stereo not given),80.2% and 95%,93.3% (inactive) and 30.9% (inactive)
C[C@]12CC[C@H](O)C[C@H]1CC[C@@H]1[C@@H]2C[C@@H](O)[C@]2(C)[C@@H](C3=CC(=O)OC3)CC[C@]12O,57%,0.32% (inactive)
CCC(=O)OC(Cc1ccccc1)(c1ccccc1)C(C)CN(C)C (stereo not given),74.7%,85.5% (inactive)
C(#CCN1CCCC1)CN1CCCC1,112% and 92.6%,82.8% (inactive) and 98.5% (inactive)
CN1[C@@H]2CC[C@H]1CC(OC1c3ccccc3CCc3ccccc31)C2 (stereo not given in full),69.7%,67% (inactive)
CN[C@@H]1[C@@H](O)[C@@H](O[C@@H]2[C@@H](O)[C@H](O[C@H]3O[C@H]([C@@H](C)NC)CC[C@H]3N)[C@@H](N)C[C@H]2N)OC[C@]1(C)O,64.5%,20.1% (inactive)
C[N+]1([O-])[C@@H]2CC(OC(=O)[C@H](CO)c3ccccc3)C[C@H]1[C@@H]1O[C@@H]12 (stereo not given in full),30.6% and 90.4%,3.97% (inactive) and 96.4% (inactive)
CN[C@@H]1[C@@H](O)[C@@H](O[C@@H]2[C@@H](O)[C@H](O[C@H]3O[C@H]([C@@H](C)NC)CC[C@H]3N)[C@@H](N)C[C@H]2N)OC[C@]1(C)O (tested in a mixture with another compound),60.6% and 91.5%,54.7% (inactive) and 51.8% (inactive)
CCC1C(=O)OCC1Cc1cncn1C (stereo not given),114%,38.7% (inactive)
CN1CC[C@@]2(C)c3cc(O)ccc3N(C)[C@H]12,73.5%,82.4% (inactive)
C=C(C)[C@@H]1C2C(=O)O[C@H]1[C@H]1OC(=O)[C@@]34OC3C[C@]2(O)[C@@]14C (stereo not given in full),99.2%,103% (inactive)
C[C@]12CC[C@H](O)C[C@H]1CC[C@@H]1[C@@H]2CC[C@]2(C)[C@@H](C3=CC(=O)OC3)CC[C@]12O,40.6% and 30.9%,-9.15% (inactive) and 10.4% (inactive)
CCCCCC[C@H]1C(=O)O[C@H](C)C(NC(=O)c2cccc(NC=O)c2O)C(=O)O[C@@H](C)[C@@H]1OC(=O)CC(C)C (stereo not given in full),30.3% and 71%,0.52% (inactive) and 0.28% (active)
CC(=O)OCC(=O)[C@H]1CC[C@H]2[C@@H]3CC[C@H]4C[C@H](O)CC[C@]4(C)[C@H]3C(=O)C[C@]12C,77.5%,133% (inactive)
